# Compound activity: PubChem BioAssay, National Center for Advancing Translational Sciences (NCATS)
# This is a sample that favours compounds with a hit; in the whole collection about 17% have one here.
# DT40 TDP1 no CPT – qHTS for Inhibitors of human tyrosyl-DNA phosphodiesterase 1 (TDP1): qHTS in cells in absence of CPT. DT40 Tdp1-/- hTDP1 cells, no CPT, ATP luminescence, 48 h. Potency, µM (highest dose often 46.2 µM), for the others: at the top dose activity change, negative = growth inhibition, actives largely listed as inhibitors. actives 15% (n = 420,000). AID 686978, 2013; note: % is set by controls: 0 for no effect and ±100 for the full control effect; nearly all actives have a fitted effect of over 55% in size
#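 No-CPT arm: Tdp1-/-;hTDP1 DT40 cells (400/well) plus compounds, incubated ≥48 hr at 37 °C. Readout CellTiter-Glo luminescence.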
# TDP1 cell CPT – qHTS for Inhibitors of human tyrosyl-DNA phosphodiesterase 1 (TDP1): qHTS in cells in presence of CPT | chicken DT40 Tdp1-/-;hTDP1 cells + 20 nM CPT, ATP luminescence, 48 h | Potency, µM (doses to about 46.2 µM), inactives show at the top dose activity change, negative = growth inhibition, hits mostly inhibitors | actives 12% (n = 420,000); note: % is set by controls: 0 for no effect and ±100 for the full control effect; nearly all actives have a fitted effect of over 55% in size
#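 Cell growth measured by CellTiter-Glo luminescence after a minimum 48 h, 37 C compound exposure with 20 nM CPT in Tdp1-knockout DT40 cells stably expressing hTDP1, seeded 400/well; qHTS titration format.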
# TGFb inhibitor – qHTS for Inhibitors of TGF-b; AID 588855, 2011; HepG2 CAGA-GFP TGF-b/SMAD3 reporter, GFP fluorescence, 18 h; TGF-beta stimulated, 500 pg/mL final; actives 1.2% (n = 410,000); Potency, µM (doses to about 46.1 µM), for the others: at the top dose activity, negative = inhibition, usual class: inhibitors; note: % is set by controls: 0 for no effect and ±100 for the full control effect; nearly all actives have a fitted effect of over 65% in size
#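 GFP signal (ex488/em500-530) from TGF-beta-stimulated HEPG2 CAGA-GFP cells, 500 pg/mL final, 18 h at 37 degrees C in DMEM plus 1% FBS, normalized to unstimulated and DMSO-stimulated controls.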
# HT1080NT lethal – qHTS for induction of synthetic lethality in tumor cells producing 2HG: qHTS for the HT-1080-NT fibrosarcoma cell line. HT-1080-NT fibrosarcoma viability, CellTiter-Glo ATP luminescence, 48 h. Potency, µM (titrated, usually from 46.1 µM), inactives show at the top dose activity, negative = less viability, actives largely listed as cytotoxic. actives 1.6% (n = 360,000). AID 686970, 2013;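 note: NT is the 2HG producing partner of a matched IDH1 knockdown line; 0% = DMSO-treated cells and -100% = media-only wells without cells; nearly all actives have a fitted effect of over 55% in size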
#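 Compounds were tested in concentration-response format on HT-1080-NT cells for 48 hours at 37 degrees C. Cell viability came from CellTiter-Glo luminescence; curves were classified by r2, response magnitude and activity.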
# HepG2 viability – qHTS for Inhibitors of TGF-b: Cytotox Counterscreen | HepG2 CAGA-GFP viability, ATP luminescence, 18 h | Potency, µM (top dose mostly 46.1 µM), without a hit: top-dose activity change, negative = cytotoxicity, usual class: cytotoxic | actives 0.76% (n = 410,000) | AID 588856, 2011
#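 HepG2 CAGA-GFP cells (1000/well, DMEM with 1% FBS) received compound, then TGF-beta at 500 pg/mL final, and were incubated 18 hours at 37 degrees C. Viability was read by CellTiter-Glo luminescence. Media-only wells were set as complete cell-killing and DMSO as no toxicity.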
# HT1080 IDH1KD tx – qHTS for induction of synthetic lethality in tumor cells producing 2HG: qHTS for the HT-1080-IDH1KD cell line; actives 2% (n = 360,000); Potency, µM (highest dose often 46.1 µM), inactives show top-dose activity, negative = toxicity, actives largely listed as cytotoxic; HT-1080 IDH1 knockdown viability, ATP luminescence, 48 h;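 note: 0% = DMSO wells and -100% = cell-free medium wells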
#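 HT-1080-IDH1KD cells (IDH1 knocked down), 750/well in RPMI with 5% FBS, treated with compound 48 h at 37 degrees C. Viability by CellTiter-Glo luminescence, normalised to DMSO and no-cell wells; concentration-response curves classed.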
# * marks the source's active call; other numbers are inactive results; ? = inconclusive; / = not tested or not shown. Calls come from the whole dose curve; as a rule, active = well fitted curve in the direction sought with a large enough effect; inconclusive = small, poorly fitted or top-dose-only effect, or another doubt; inactive = no such curve, though single readings can be large; an effect the other way counts as inactive or inconclusive. Potency is the fitted concentration of half-maximal effect.
SMILES,DT40 TDP1 no CPT,TDP1 cell CPT,TGFb inhibitor,HT1080NT lethal,HepG2 viability,HT1080 IDH1KD tx
Cc1ccc(NC(=O)Cc2ccccc2Cl)cc1S(=O)(=O)N(C)C,-28%,-22%,-43%,-5%,-24%,-4%
CCC(C)(C(=O)NC1CCCC1)N(Cc1ccco1)C(=O)c1ccc2c(c1)OCO2 (stereo unspecified),7.3µM*,9.2µM*,9%,-2%,9%,-7%
COc1ccccc1CNC(=O)CC(c1ccc(F)cc1)N1Cc2ccccc2C1=O (stereo unspecified),23µM*,?,-33%,/,-40%,/
CCC(=O)N1c2nc(C(C)C)nn2C2(CCCCC2)[C@@H]2CCCC[C@@H]21,4.1µM*,8.2µM*,-1%,/,2%,/
COC(=O)C1=C(C(=O)OC)[C@@H]2N(Cc3ccccc3)c3ccccc3[C@@]23C[C@@H](C(=O)OC)N(C(C)=O)C3=N1,?,?,-11%,3%,-15%,7%
Cc1ccccc1-c1ccc2ncnc(-n3ccnc3)c2c1,21µM*,21µM*,/,/,/,/
Cc1cc(NC(=O)c2cc(-c3ccc(C)c(C)c3)nc3ccccc23)no1,10µM*,12µM*,0%,3%,-25%,-22%
COc1ccc(-c2nnc(NC(=O)c3ccccc3C)o2)cc1,15µM*,16µM*,?,-16%,-32%,-28%
O=C(CN1C(=O)c2cccnc2Oc2ccc(Cl)cc21)Nc1cccc(C(F)(F)F)c1,18µM*,?,-25%,/,-28%,/
COc1cccc(-c2ccc3ncnc(NCCc4c[nH]c5ccc(OC)cc45)c3c2)c1,21µM*,23µM*,/,/,/,/
CCOC(=O)c1cc(-c2ccc(OC)cc2)n(CCC(=O)Nc2ccc(OC)cc2OC)c1C,21µM*,21µM*,-5%,/,-9%,/
COc1ccc(NC(=O)N(C)[C@H]2C[C@H]3c4[nH]c5ccccc5c4CCN3C(=O)[C@H]2CO)cc1,?,-21%,-20%,-7%,-20%,-1%
CCC(c1nnnn1C(C)(C)CC)N(CCCO)Cc1cc2cccc(C)c2[nH]c1=O (stereo unspecified),-22%,-16%,-12%,0%,-3%,-9%
CCOC(=O)C1(C)CCCN1C(=O)c1ccc(C(=O)OC)cc1 (stereo unspecified),-27%,-16%,-1%,20%,9%,17%
COc1ccc(OC)c(CN2C(=O)c3ccccc3C2c2nnnn2C(C)C)c1 (stereo unspecified),?,?,/,0%,/,2%
Cc1cccc(NS(=O)(=O)c2ccc3[nH]c(=O)ccc3c2)c1C,?,?,1%,/,-11%,/
Cn1c(C(=O)NCc2ccccc2F)cc2cc(S(=O)(=O)N3CCCCC3)ccc21,?,?,0%,/,-34%,/
Cc1ccc(-c2nn(CCC(N)=O)c(=O)c3ccccc23)cc1,11%,-7%,0%,-11%,6%,-13%
CCn1c(COc2ccc(C)cc2)nnc1SCC(=O)NNC(=O)c1ccc(OC)cc1,-4%,10%,-34%,15%,2%,16%
Cn1cc(-c2ccc(C(=O)Nc3cccc(Oc4ccccc4)c3)c3occc23)cn1,?,0%,11%,1%,-9%,-26%
CCCCN(CCCC)Cc1cc(=O)oc2cc(C)c(Cl)cc12,?,?,1%,-7%,-9%,-9%
COc1ccccc1NC(=O)CN1CC(=O)Nc2ccccc21,1%,0%,5%,10%,5%,18%
COc1cc2cnc(-c3ccccc3F)cc2cc1OC,?,-25%,7%,1%,-12%,1%
COc1cccc(CNc2nnnn2C)c1OC,-1%,-16%,0%,2%,5%,-7%
Cc1cc(N/N=C/c2ccccc2)nc(NCc2ccccc2)n1,2.6µM*,4.6µM*,?,-20%,-20%,-5%
SMILES,DT40 TDP1 no CPT,TDP1 cell CPT,TGFb inhibitor,HT1080NT lethal,HepG2 viability,HT1080 IDH1KD tx
CCOC(=O)c1c(NC(=O)COC(=O)Cn2cnc3ccccc32)sc2c1CCC(C)C2 (stereo unspecified),?,24%,-11%,-2%,-29%,2%
Cc1cc[n+](CC(=O)c2ccccc2)c2ccccc12,-10%,12%,7%,-10%,-24%,-1%
COc1ccc(Cn2c(SCC(=O)NCc3ccc(Cl)cc3)nc3ccsc3c2=O)cc1,-22%,?,-6%,/,-4%,/
CCCCN(C=O)c1c(CC)nc2c(OCCC)cccn12,?,-56%,-9%,23%,-18%,18%
[O-][n+]1onc2c1CCc1c-2nn(-c2ccccc2Cl)[n+]1[O-],15µM*,13µM*,?,?,-37%,11µM*
Cc1ccc(O)c(Cc2cc(C)cc(Cc3cc(C)ccc3O)c2O)c1,?,?,22µM*,-18%,-89%,?
CCCn1c(=O)c2c(nc3n2CCN3Cc2ccco2)n(C)c1=O,0%,4%,-4%,-4%,0%,4%
COCCNC(=S)N(CCc1c(C)[nH]c2ccc(Cl)cc12)Cc1cccs1,?,?,?,21µM*,-50%,?
CCCCN1CC(COCc2ccccc2)Oc2cccc(OCCN3C(=O)[C@@H]4[C@H](C3=O)C3C=C[C@H]4C3)c2S1(=O)=O (stereo partly specified),?,?,-14%,?,-19%,-30%
CCCCNC(=O)c1ccc2nc(CC)c(N(CC)CCOC)n2c1,21µM*,26µM*,12%,14%,19%,29%
Cc1ccc(SCCC(=O)N/N=C/c2ccccc2O)cc1,1.3µM*,0.65µM*,3%,-30%,-37%,?
CCOC(=O)c1[nH]c(C)c(CCC(=O)N2CCN(c3cccc(C)c3C)CC2)c1C,18µM*,15µM*,?,/,-2%,/
COC(=O)c1cc2oc3ccccc3c2n1CC(=O)Nc1ccc(OC)c(OC)c1,-8%,-20%,-31%,/,-38%,/
OC[C@@H](O)COc1cccc2ccccc12,-14%,5%,/,/,/,/
